# From PubChem BioAssay
# Sampled rows, rich in hits. Any-hit rate of the full collection: about 0.24%.
# NPYLR7 agonist: mosquito NPYLR7 agonism. HEK293T NPYLR7/Galpha15, GCaMP6s calcium fluorescence. activation, % at 10 µM. hit rate 0.15% among 270,000. AID 1259423; in the data active = activation above about 40%;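 also: 0% = vehicle and 100% = reference agonist at the receptor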
# mcGAS inh: mouse cGAS inhibition by luminescence. hit rate 0.15% among 160,000. recombinant cGAS, Kinase-Glo ATP depletion luminescence. AID 1259399. Q8C6L5. inhibition, % at 12.5 µM;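 also: 0% = negative control wells and 100% = reference inhibitor with no enzyme activity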
# Target sequence (Q8C6L5 whole entry, looked up): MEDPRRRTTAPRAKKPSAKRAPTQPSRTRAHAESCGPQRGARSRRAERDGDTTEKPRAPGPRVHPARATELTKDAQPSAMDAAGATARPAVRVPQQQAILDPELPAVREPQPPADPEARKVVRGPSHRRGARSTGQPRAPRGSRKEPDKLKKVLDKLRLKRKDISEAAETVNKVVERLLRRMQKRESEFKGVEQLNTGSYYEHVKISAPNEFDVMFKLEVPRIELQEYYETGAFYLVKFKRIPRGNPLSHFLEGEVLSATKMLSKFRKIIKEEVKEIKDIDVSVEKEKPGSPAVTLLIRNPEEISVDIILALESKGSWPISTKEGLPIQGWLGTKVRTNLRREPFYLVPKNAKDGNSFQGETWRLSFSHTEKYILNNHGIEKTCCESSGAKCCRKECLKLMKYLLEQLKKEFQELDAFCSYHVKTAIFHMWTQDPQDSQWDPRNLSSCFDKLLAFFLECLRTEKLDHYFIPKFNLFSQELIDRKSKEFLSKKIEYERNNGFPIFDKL
# hcGAS inh: inhibitors of human cGAS | recombinant h-cGAS, ATP depletion, Kinase-Glo luminescence | hit rate 0.081% among 290,000 | inhibition, % at 12.5 µM | Q8N884 | AID 1259398;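 also: 0% = vehicle reaction and 100% = reaction without DNA for no activity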
# Starred values were filed as active, the others as inactive; . = not tested or not shown; ! = a repeat was not active. Rule as the data show it, unless noted: active = inhibition above about 40%; inactive = the rest.
SMILES,NPYLR7 agonist,mcGAS inh,hcGAS inh
COc1ccccc1-c1cc(C(=O)NCCCN2CCOCC2)n2nc(-c3ccccc3)cc2n1,.,-8,-5
CN(Cc1cc(-c2ccccc2)on1)C(=O)C1CC2(CCNCC2)CN1 (configuration not stated),6,-13,-9
CCc1nc2ccc(C(=O)N(CC)CCN(C)C)cn2c1N(C)C(=O)COc1ccccc1,-3,-2,-3
Cn1c(C(C#N)=Cc2ccc([N+](=O)[O-])s2)nc2ccccc21,10,.,-4
CC1(C)OC2OC(C(O)c3cc(O)c4c(c3O)C(=O)c3ccccc3C4=O)C(C)(O)C2O1 (configuration not stated),106*,.,24
CCCCn1c(O)c(C=C2C=Nc3ccccc32)c(=O)[nH]c1=O,6,6,0
O=C(c1ccc([N+](=O)[O-])cc1)N1CCCc2ccccc21,4,.,-6
FC(F)(F)c1ccc(-c2nc3ccc(Cl)cn3c2NCc2ccccc2)cc1,47*,-8,-7
CC(=O)c1ccc2c(c1)[C@@H]1C=CC[C@@H]1[C@H](c1cc3c(cc1Br)OCO3)N2,11,-2,-11
O=C1NC(=Nc2ccccc2)S/C1=C/c1cccc(OC(=O)c2ccccc2)c1,-10,-4,-6
Cc1ccc(N=c2c([N+](=O)[O-])nn(-c3ccc(Cl)cc3)n2O)cc1Br,-2,.,-8
O=C1NC(=NS(=O)(=O)c2ccccc2)SC1=Cc1cc([N+](=O)[O-])ccc1O,61*,75*,35
O=c1[nH]c2c(Cl)c(Cl)c(Cl)cc2o1,-6,82*,49*
C=CCOc1c(I)cc(/C=N\NC(=O)COc2nc(C)cc(COC)c2C#N)cc1I,-2,-1,3
COc1ccc(C(=O)N[C@@H]2CCCCC2NC(=O)C2CCCN(C(=O)CCc3ccccc3)C2)cc1 (some centres not stated),.,79*,-2
N#CC(=Cc1ccc(C#N)cc1)c1nnc2n1CCCCC2,-6,44*,-4
O=c1cc(-c2ccccc2)n2c(=S)[nH]nc2[nH]1,-3,.,64*
CCOC(=O)CCc1c(C)nc2ncnn2c1N1CCN(C(=O)c2ccoc2)CC1,34,-6,-2
N#CC(=Cc1ccc(OC(F)F)cc1)C(=O)O,0,49*,-2
CCCNC(=O)c1nn(C(C)C)c(=O)c2ccccc12,1,.,-6
O=C(Nc1ccccc1F)c1ccc2c(=O)n3c(nc2c1)CCCCCC3,1,-1,2
CN(C)C(=O)c1ccc(NC(CCO)C2CCCCC2)nc1 (configuration not stated),-1,.,-2
Cc1cccc(CN2CCN(c3ccc(Cl)cc3)C(=O)C2C)c1 (configuration not stated),-1,74*,-3
NC(=S)N/N=c1\oc2ccccc2cc1-c1nc2ccccc2[nH]1,-5,.,-2
Cc1cc(C)c(S(=O)(=O)N2CCC3(CC2)C(=O)N(CC(=O)Nc2ccccc2)CN3c2ccccc2)c(C)c1,28,-5,-11
SMILES,NPYLR7 agonist,mcGAS inh,hcGAS inh
CCC(CC)C(=O)Nc1c(C)n(C)n(-c2ccccc2)c1=O,-1,-5,-5
CN(C)C(CNc1nc2ccccc2o1)Cc1ccccc1 (configuration not stated),5,.,-8
Cc1cc(C)nc(SCc2cc(=O)c(OC(=O)Cc3ccc(F)cc3)co2)n1,-16,82*,5
COc1cccc(-c2ccccc2NC(=O)C2CCN(Cc3cnc(C)nc3)CC2)c1,8,.,-3
CNC[C@H](O)c1ccc(O)c(O)c1,83*,-3,-2
N#Cc1c(SCc2ccccc2C(F)(F)F)sc2c(=O)[nH]c(=O)[nH]c12,-3,7,8
CCOc1cc(C=O)c(O)c(C=O)c1,827*,.,15
Cc1cc(NC(=O)CSc2nc3c(-c4ccccc4)c(C)nn3c(=O)[nH]2)no1,9,-3,46*
CC(NC(=O)c1ccco1)C(=O)N(Cc1ccc(F)cc1)CC1CC1 (configuration not stated),-6,.,-6
CN1C(=CP(=O)(N(C)C)N(C)C)C(C)(C)c2ccccc21,1,.,3
O=C(NCCc1ccc(Cl)cc1Cl)c1cc2n(n1)CCN(CC1CC1)C2=O,10,-3,0
CCCNC(=O)c1nn(-c2ccc(S(C)(=O)=O)cc2)c(=O)n(Cc2cccc(C)c2)c1=O,1,-8,-5
O=C(OCC(=O)c1cccs1)c1ccc(Br)o1,1,.,-4
CCCNC(=O)NCC(=O)N(C)Cc1ccc(Br)cc1,0,.,-5
C[N+]1=C(CC=Nc2ccccc2)SCC1,-1,.,-3
COc1cccc2c1C(=O)c1c(O)c3c(c(O)c1C2=O)C[C@@](O)(C(C)=O)C[C@@H]3O[C@H]1C[C@H](N)[C@H](O)[C@H](C)O1,-2,.,60*!
Cc1c(C)n2c3c(=O)n(CCN4CCCCC4)c(=O)n(C)c3nc2n1C(C)C,0,-8,-6
C=C(C)Cn1c(SCCCC)nc2c1c(=O)n(C)c(=O)n2C,5,-8,-4
CC(NC(=O)C1CCC1)c1ccc(-n2ccnc2)cc1 (configuration not stated),5,.,1
CCOC(=O)Cc1c(C)n2nc(C)cc2[nH]c1=O,-2,.,58*
COc1cccc(-c2nc3ccc(Br)cn3c2NCc2ccccc2)c1,12,89*!,-10
COc1ccc(Br)cc1C1C(C#N)C(=N)SC(=N)C1C#N (configuration not stated),4,17,4
CSC(=S)N/N=C(/c1ccccc1)c1ccccn1,-1,6,64*
Fc1ccc(-c2cc3ncnc(N4CCN(c5ncccn5)CC4)c3s2)cc1,5,-2,0
CC(C)S(=O)(=O)Oc1ccc(CN(C(=O)c2cccc(F)c2)C2CC2)cc1,24,-4,-11
SMILES,NPYLR7 agonist,mcGAS inh,hcGAS inh
Cc1c(NC(=O)COC(=O)C(C#N)=Cc2ccc(N(C)C)cc2)c(=O)n(-c2ccccc2)n1C,50*,-6,-5
CC(=O)Oc1ccc2c(c1OC(C)=O)C(=O)c1ccccc1C2=O,5,0,-1
COCCCN(Cc1ccc(C(C)(C)C)cc1)Cc1cccn1Cc1cccc(C)c1,41*,-5,-10
CCOc1cccc(/C=C(/C#N)c2nc(C)cs2)c1OC(F)F,8,.,-16
COc1cc2oc(=O)c3c4c(cc5ccc(c1CCN(C)C)c2c53)OCO4,2,52*,44*
COC(=O)c1cc(C)nc2c1c(=O)n(Cc1cccc(Cl)c1)n2C,3,-16,-5
Nc1ccc(Oc2cc(N)cc(Oc3ccccc3)c2)cc1,74*,-3,-3
Cc1ccc(C)c(C=c2sc(=CC(=O)C(C)(C)C)[nH]c2=O)c1,4,.,-2
Brc1cc2c(cc1CSc1nnnn1C1CC1)OCCO2,7,.,-3
N#Cc1c(-c2ccccc2)cc(=O)n2c1[nH]c1ccccc12,4,.,1
